# Results filed as inconclusive are left out. Active and inactive are the calls of the source. The call rests on the fitted dose curve; in most records, active means well fitted curve in the direction sought with a large enough effect; inconclusive means small, poorly fitted or top-dose-only effect, or another doubt; inactive means no such curve, though single readings can be large; an effect the other way counts as inactive or inconclusive. Positions of bridges follow the written chain, without caps; N, C: chain ends. Non-standard residues stand in square brackets, D forms with d. Residues, ends and D or L forms follow the SMILES beside them. ξ: configuration not given here. *: point of attachment. Octanoyl(6-Me) = CCC(C)CCCCC(=O)*; ξThr(3R) = C[C@@H](O)C(N)C(=O)O; dDab = NCC[C@@H](N)C(=O)O; Dab = NCC[C@H](N)C(=O)O
# How the values were obtained:
# [1] = Quantitative High-Throughput drug screen in 47 multiple myeloma cell lines against the NCATS MIPE library collection: JIM3_ECACC cell viability assay (AID 1918963; further: nearly all actives have a fitted effect of over 35% in size)
# Summary of the method: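 Approved and investigational drugs from MIPE 4.0 were added by pin tool to 500 cells per well. After 48 hours at 37C, ATP-based CellTiter-Glo luminescence indicated remaining viability.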
# [2] = Quantitative High-Throughput drug screen in 47 multiple myeloma cell lines against the NCATS MIPE library collection: JIM1_ECACC cell viability assay (AID 1918964)
# Summary of the method: (§1)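 CellTiter-Glo luminescence (ATP) after 48 h compound exposure, 37C/5% CO2; 500 cells/well; MIPE 4.0 approved/investigational drugs pinned in; DMSO = 100%, media only = 0% viability.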
# [3] = Quantitative High-Throughput drug screen in 47 multiple myeloma cell lines against the NCATS MIPE library collection: JJN3_DSMZ cell viability assay (AID 1918966; further: nearly all actives have a fitted effect of over 50% in size)
# Summary of the method: as §1
# [4] = Quantitative High-Throughput drug screen in 47 multiple myeloma cell lines against the NCATS MIPE library collection: KMS12BM_JCRB cell viability assay (AID 1918971); further: nearly all actives have a fitted effect of over 35% in size
# Summary of the method: (§2)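 Viability readout: CellTiter-Glo luminescence following 5 min room-temperature incubation with reagent. Prior exposure: 48 h, 37C, humidified 5% CO2, 500 cells per well.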
# [5] = Quantitative High-Throughput drug screen in 47 multiple myeloma cell lines against the NCATS MIPE library collection: KMS21BM_JCRB cell viability assay (AID 1918974); conditions: ATP luminescence, 48 h; viability: at 45.8 µM (top of the series)
# Summary of the method: as §1
# [6] = Quantitative High-Throughput drug screen in 47 multiple myeloma cell lines against the NCATS MIPE library collection: KMS26_JCRB cell viability assay (AID 1918975); further: nearly all actives have a fitted effect of over 45% in size
# Summary of the method: as §2
# [7] = Quantitative High-Throughput drug screen in 47 multiple myeloma cell lines against the NCATS MIPE library collection: MOLP8_DSMZ cell viability assay (AID 1918977); further: nearly all actives have a fitted effect of over 45% in size
# Summary of the method: (§3)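 ATP-based luminescence (CellTiter-Glo, 5 min RT incubation) quantified surviving cells following two days' treatment with MIPE 4.0 agents at 37 °C, 5% CO2.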
# [8] = Quantitative High-Throughput drug screen in 47 multiple myeloma cell lines against the NCATS MIPE library collection: OCIMY1_PLB cell viability assay (AID 1918979); further: nearly all actives have a fitted effect of over 35% in size
# Summary of the method: as §3
# [9] = Quantitative High-Throughput drug screen in 47 multiple myeloma cell lines against the NCATS MIPE library collection: MM1R_ATCC cell viability assay (AID 1918981); further: nearly all actives have a fitted effect of over 35% in size
# Summary of the method: as §3
# [10] = Quantitative High-Throughput drug screen in 47 multiple myeloma cell lines against the NCATS MIPE library collection: INA6_PLB cell viability assay (AID 1918965; further: nearly all actives have a fitted effect of over 55% in size)
# Summary of the method: (§4)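 Inhibition of cell viability is measured here. Each line was plated at 500 cells per well, treated with MIPE 4.0 drugs, kept 48 hours at 37C, then assayed for ATP content by CellTiter-Glo luminescence.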
# [11] = Quantitative High-Throughput drug screen in 47 multiple myeloma cell lines against the NCATS MIPE library collection: H1112_PLB cell viability assay (AID 1918967; further: nearly all actives have a fitted effect of over 30% in size)
# Summary of the method: as §1
# [12] = Quantitative High-Throughput drug screen in 47 multiple myeloma cell lines against the NCATS MIPE library collection: Karpas25_ECACC cell viability assay (AID 1918968; further: nearly all actives have a fitted effect of over 35% in size)
# Summary of the method: as §1
# [13] = Quantitative High-Throughput drug screen in 47 multiple myeloma cell lines against the NCATS MIPE library collection: KMS27_JCRB cell viability assay (AID 1918970); conditions: KMS27 myeloma cells, CellTiter-Glo ATP viability, 48 h; viability (% of DMSO): at 45.8 µM (top of the series); further: nearly all actives have a fitted effect of over 30% in size
# Summary of the method: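 Myeloma cells (500 per well) were exposed to MIPE 4.0 compounds for 48 h at 37 °C, 5% CO2; viability was read as ATP luminescence with CellTiter-Glo, normalized to DMSO-only (100%) and media-only (0%) wells.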
# [14] = Quantitative High-Throughput drug screen in 47 multiple myeloma cell lines against the NCATS MIPE library collection: MM1S_ATCC cell viability assay (AID 1918980); further: nearly all actives have a fitted effect of over 45% in size
# Summary of the method: as §3
# [15] = Quantitative High-Throughput drug screen in 47 multiple myeloma cell lines against the NCATS MIPE library collection: KMS12PE_JCRB cell viability assay (AID 1918972); further: nearly all actives have a fitted effect of over 30% in size
# Summary of the method: as §4
# [16] = Quantitative High-Throughput drug screen in 47 multiple myeloma cell lines against the NCATS MIPE library collection: KMS20_JCRB cell viability assay (AID 1918973); further: nearly all actives have a fitted effect of over 45% in size
# Summary of the method: as §1
# [17] = Quantitative High-Throughput drug screen in 47 multiple myeloma cell lines against the NCATS MIPE library collection: MMM1_PLB cell viability assay (AID 1918976); further: nearly all actives have a fitted effect of over 35% in size
# Summary of the method: as §3
# [18] = Quantitative High-Throughput drug screen in 47 multiple myeloma cell lines against the NCATS MIPE library collection: NCIH929_DSMZ cell viability assay (AID 1918978); further: nearly all actives have a fitted effect of over 35% in size
# Summary of the method: as §3
# Potency means the concentration at half of the fitted maximal effect.
SMILES,Potency [1],Potency [2],Potency [3],Potency [4],Potency [5],Potency [6],Potency [7],Potency [8],Potency [9],Potency [10],Potency [11],Potency [12],Potency [13],Potency [14],Potency [15],Potency [16],Potency [17],Potency [18]
C[C@](Cc1c[nH]c2ccccc12)(NC(=O)OC1C2CC3CC(C2)CC1C3)C(=O)NC[C@H](NC(=O)CCC(=O)O)c1ccccc1 (some centres undefined),inactive,inactive,inactive,inactive,inactive,inactive,inactive,inactive,inactive,–,–,–,–,–,–,–,–,–
C#Cc1cccc(Nc2ncnc3cc(OCCOC)c(OCCO)cc23)c1,1.87 µM (active),0.264 µM (active),–,–,0.132 µM (active),–,–,–,–,1.32 µM (active),1.87 µM (active),1.18 µM (active),0.0187 µM (active),3.72 µM (active),–,–,–,–
COc1ccc(C[C@@H](C)[C@@H](C)Cc2ccc(OC)c(OC)c2)cc1OC,0.418 µM (active),–,0.833 µM (active),0.662 µM (active),–,0.59 µM (active),2.96 µM (active),–,1.05 µM (active),0.662 µM (active),0.296 µM (active),0.662 µM (active),0.166 µM (active),–,0.372 µM (active),2.35 µM (active),5.9 µM (active),1.87 µM (active)
OC[C@@H](O)[C@@H](O)[C@H](O)[C@@H](O)CO,inactive,inactive,inactive,inactive,–,inactive,inactive,inactive,inactive,inactive,–,inactive,–,–,inactive,–,–,inactive
Cc1ccc([N+](=O)[O-])cc1S(=O)(=O)N(C)N=Cc1cnc2ccc(Br)cn12,0.0105 µM (active),0.001 µM (active),0.0105 µM (active),0.0662 µM (active),–,0.0235 µM (active),0.0083 µM (active),0.0526 µM (active),0.0332 µM (active),–,0.0132 µM (active),–,–,0.0296 µM (active),0.0209 µM (active),–,–,–
Nc1nc(N)c2nc(-c3cccc(O)c3)c(-c3cccc(O)c3)nc2n1,9.35 µM (active),1.87 µM (active),18.7 µM (active),–,7.43 µM (active),–,26.4 µM (active),–,18.7 µM (active),2.35 µM (active),7.43 µM (active),4.69 µM (active),4.18 µM (active),14.8 µM (active),–,7.43 µM (active),20.9 µM (active),4.18 µM (active)
COc1cc(N2CCC(C(N)=O)CC2)ccc1Nc1nc(N)c(Cl)c(Nc2ccccc2S(=O)(=O)C(C)C)n1,0.166 µM (active),0.0469 µM (active),0.105 µM (active),2.64 µM (active),–,1.87 µM (active),–,–,–,7.43 µM (active),0.148 µM (active),0.235 µM (active),0.264 µM (active),0.743 µM (active),–,0.001 µM (active),0.209 µM (active),0.0935 µM (active)
CNC(=O)c1cccc(-c2ccc3c(N4CCOC[C@H]4C)nc(N4CCOC[C@H]4C)nc3n2)c1,0.0418 µM (active),0.0132 µM (active),0.0743 µM (active),0.0166 µM (active),0.166 µM (active),–,0.0235 µM (active),–,0.0662 µM (active),0.526 µM (active),–,0.0743 µM (active),–,0.0833 µM (active),–,0.0935 µM (active),0.0166 µM (active),0.0166 µM (active)
CCC(C)CCCCC(=O)N[C@@H](CCN)C(=O)NC(C(=O)N[C@H](CCN)C(=O)N[C@@H]1CCNC(=O)C([C@@H](C)O)NC(=O)[C@@H](CCN)NC(=O)[C@@H](CCN)NC(=O)[C@@H](CC(C)C)NC(=O)[C@H](Cc2ccccc2)NC(=O)[C@H](CCN)NC1=O)[C@@H](C)O (stereo partly drawn) ({Octanoyl(6-Me)}-[Dab][ξThr(3R)][dDab][dDab][Dab]F[dL][dDab][dDab][ξThr(3R)]; lactam 4-C),inactive,inactive,inactive,–,–,–,inactive,inactive,inactive,–,inactive,–,inactive,–,inactive,inactive,–,inactive
N=c1ccn2c(n1)O[C@H]1[C@@H](O)[C@@H](CO)O[C@H]12,inactive,inactive,inactive,0.059 µM (active),2.96 µM (active),–,–,inactive,–,4.18 µM (active),–,–,5.9 µM (active),2.64 µM (active),11.8 µM (active),–,–,16.6 µM (active)
CC(C)(O)CC[C@@H](O)[C@](C)(O)[C@H]1CC[C@@]2(O)C3=CC(=O)[C@@H]4C[C@@H](O)[C@@H](O)C[C@]4(C)[C@@H]3CC[C@]12C,inactive,inactive,inactive,–,–,–,–,inactive,inactive,–,inactive,inactive,inactive,–,inactive,inactive,–,inactive
C[C@H](O)[C@@H]1C(=O)N2C(C(=O)O)=C(S[C@@H]3CN[C@H](CNS(N)(=O)=O)C3)[C@@H](C)[C@@H]12,inactive,inactive,–,–,–,inactive,–,inactive,inactive,–,inactive,inactive,–,–,inactive,inactive,–,inactive
C[C@]12CC[C@@H]3c4ccc(O)cc4CC[C@H]3[C@H]1CC[C@H]2O,14.8 µM (active),5.9 µM (active),23.5 µM (active),33.2 µM (active),3.32 µM (active),5.9 µM (active),–,–,14.8 µM (active),8.33 µM (active),8.33 µM (active),10.5 µM (active),–,8.33 µM (active),–,18.7 µM (active),–,–

# Source: PubChem BioAssay (NCATS)
